These results are taken from PubChem BioAssay (Tox21).

Inconclusive results are not listed. Calls of active or inactive are those of the source. Unless noted, calls follow the shape of the dose curve; as a rule, active = well fitted curve in the direction sought with a large enough effect in the repeat runs; inconclusive = weak or mixed curves; inactive = no such curve, though single readings can be large; an effect the other way counts as inactive or inconclusive.

Assay [1] can be described thus: qHTS assay to identify small molecule antagonists of the thyroid receptor (TR) signaling pathway (AID 743065). Also: series mostly up to about 70 µM; nearly all actives have a fitted effect of over 55% in size. A digest of the protocol: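 Antagonism measured as loss of luciferase signal in GH3 cells stably carrying a TRE-luciferase reporter, co-treated with compound and T3 (1 nM final) for 23.5 h at 37 C. Viability was read in the same well by CellTiter-Fluor.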
(In general: In qHTS, concentration-response curves come from the screen itself.)

Assay [2] has as its system thyroid hormone receptor (rat, GH3 cells). As to the kind of experiment: qHTS assay to identify small molecule agonists of the thyroid receptor (TR) signaling pathway (AID 743066; calls by dose curve).
For assay [3], the target named is Estrogen receptor (Homo sapiens) (UniProt P03372). As to the kind of experiment: qHTS assay to identify small molecule antagonists of the estrogen receptor alpha (ER-alpha) signaling pathway (AID 743069; active = well fitted curve in the direction sought with a large enough effect in the signal ratio in the repeat runs, not every such curve was filed as active; the % refers to the signal ratio). A digest of the protocol:
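ER-alpha-UAS-bla GripTite HEK293 line; 2% charcoal-stripped FBS overnight; plated, 4 hr 37C/5% CO2; cpd in DMSO + 17beta-estradiol, 18 hr 37C; LiveBLAzer B/G FRET substrate 2 hr RT; fluorescence intensity.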

Assay [4] is described as follows: qHTS assay to identify small molecule antagonists of the estrogen receptor alpha (ER-alpha) signaling pathway - cell viability counter screen (AID 743074; calls by dose curve;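 also: HEK293 cells carrying ER-alpha-UAS-bla reporter stimulated with 17beta-estradiol; nearly all actives have a fitted effect of over 45% in size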).
The target of assay [5] is Estrogen receptor (Homo sapiens) (UniProt P03372). As to the kind of experiment: qHTS assay to identify small molecule agonists of the estrogen receptor alpha (ER-alpha) signaling pathway (AID 743075; calls by dose curve;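 also: HEK293 GripTite cells with ER-alpha and UAS-driven beta-lactamase reporter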).
The target is the same in assay [6]. As to the kind of experiment: qHTS assay to identify small molecule agonists of the estrogen receptor alpha (ER-alpha) signaling pathway using the BG1 cell line (AID 743079). Also: nearly all actives have a fitted effect of over 20% in size. Also: potency is read from the fitted curve at half-maximal effect.
The nature of assay [7]: qHTS assay to identify small molecule antagonists of the estrogen receptor alpha (ER-alpha) signaling pathway using the BG1 cell line (AID 743080; calls by dose curve; also: series mostly up to about 70 µM; nearly all actives have a fitted effect of over 25% in size). A digest of the protocol: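 Antagonist mode: compounds in DMSO were pinned onto BG1-Luc-4E2 cells alongside 17beta-estradiol agonist, incubated 21.5 h, and ERE-driven luciferase measured with ONE-Glo. Cytotoxicity was multiplexed using CellTiter-Fluor fluorescence.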

Assay [8] is described as follows: qHTS assay to identify small molecule antagonists of the estrogen receptor alpha (ER-alpha) signaling pathway using the BG1 cell line - cell viability counter screen (AID 743081).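 Also: compound given together with 17beta-estradiol as the ER stimulus; series mostly up to about 70 µM; nearly all actives have a fitted effect of over 45% in size.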
The target in another assay is Aromatase (Homo sapiens) (UniProt P11511). As to the kind of experiment: qHTS assay to identify aromatase inhibitors (AID 743083). Also: series mostly up to about 70 µM; nearly all actives have a fitted effect of over 55% in size.
Assay [9] can be described thus: qHTS assay to identify aromatase inhibitors - cell viability counter screen (AID 743084).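 Also: cells stimulated with testosterone during compound exposure; nearly all actives have a fitted effect of over 55% in size.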
In assay [10] the target is Aryl hydrocarbon receptor (Homo sapiens) (UniProt P35869). As to the kind of experiment: qHTS assay to identify small molecule that activate the aryl hydrocarbon receptor (AhR) signaling pathway (AID 743085).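 Also: HG2L7.5c1 human HepG2 liver cells with stably integrated DRE-driven firefly reporter; series mostly up to about 70 µM; nearly all actives have a fitted effect of over 15% in size.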 The procedure, abridged:
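AhR agonist activity is inferred from enhanced light output of a DRE-controlled firefly luciferase reporter in HepG2 cells, measured with ONE-Glo following 24 h treatment at 37C.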

Assay [11] can be described thus: qHTS assay to identify small molecule that activate the aryl hydrocarbon receptor (AhR) signaling pathway - cell viability counter screen (AID 743086).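 Also: HepG2 liver cells carrying the AhR DRE luciferase reporter; series mostly up to about 70 µM; nearly all actives have a fitted effect of over 45% in size.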 A digest of the protocol:
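Cytotoxicity counter screen: CellTiter-Fluor signal (30 min, 37 C) in 4000 HepG2 cells/well carrying the DRE-luciferase reporter, following 24 h compound exposure at 37 C.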

For assay [12], the target named is Peroxisome proliferator-activated receptor gamma (Homo sapiens) (UniProt P37231). As to the kind of experiment: qHTS assay to identify small molecule agonists of the peroxisome proliferator-activated receptor gamma (PPARg) signaling pathway (AID 743094; active = well fitted activation curve with a large enough effect in the signal ratio in the repeat runs, not every such curve was filed as active; the % refers to the signal ratio). A digest of the protocol: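 Compounds dissolved in DMSO were added to PPARg UAS-bla HEK293H cells for 17 h at 37C, and reporter expression was quantified by fluorescence intensity after 1 h with LiveBLAzer B/G FRET substrate.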

A short description of assay [13]: qHTS assay to identify small molecule antagonists of the peroxisome proliferator-activated receptor gamma (PPARg) signaling pathway - cell viability counter screen (AID 743194). Also: nearly all actives have a fitted effect of over 55% in size. The procedure, abridged:
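Viability was measured as CellTiter-Glo luminescence in GeneBLAzer PPARg UAS-bla HEK293H cells. These cells had been exposed 17 h at 37 C to compounds together with rosiglitazone at 50 nM final, with the beta-lactamase readout taken in the same wells.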

The nature of assay [14]: qHTS assay for small molecule agonists of the antioxidant response element (ARE) signaling pathway (AID 743202; active = well fitted activation curve with a large enough effect in the signal ratio in the repeat runs, not every such curve was filed as active; the % refers to the signal ratio). A digest of the protocol: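 Quantitative high-throughput format in HepG2 cells bearing an integrated ARE-beta-lactamase reporter. Compound exposure lasted 16 h at 37 C, and fluorescence was read 2 h after adding LiveBLAzer B/G substrate at room temperature.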

A short description of assay [15]: qHTS assay for small molecule agonists of the antioxidant response element (ARE) signaling pathway - cell viability counter screen (AID 743203; calls by dose curve; also: nearly all actives have a fitted effect of over 55% in size). The procedure, abridged: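 Following 16 hrs of compound treatment at 37C, HepG2 cells with an ARE-controlled beta-lactamase gene were lysed with CellTiter-Glo. Luminescence was read after 30 min at room temperature.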
Assay [16] can be described thus: qHTS assay for small molecule activators of the heat shock response signaling pathway - cell viability counter screen (AID 743209). Also: nearly all actives have a fitted effect of over 50% in size. A digest of the protocol: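 Readout: CellTiter-Glo luminescence, 30 min at room temperature. System: HSE-bla HeLa cells, 1500/well, plated overnight. Treatment: compounds in DMSO, 5 h at 37 C.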
Assay [17] is described as follows: qHTS assay to identify small molecule agonists of the peroxisome proliferator-activated receptor delta (PPARd) signaling pathway - cell viability counter screen (AID 743211). Also: nearly all actives have a fitted effect of over 55% in size. The procedure, abridged:
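qHTS cell viability: PPARd-bla HEK293H; 17 h cpd, 37C; CellTiter-Glo, luminescence at 30 min RT.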

The nature of assay [18]: qHTS assay for small molecule activators of the heat shock response signaling pathway (AID 743210; active = well fitted activation curve with a large enough effect in the signal ratio in the repeat runs, with a control signal flat, not every such curve was filed as active; the % refers to the signal ratio;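 also: HeLa cells with beta-lactamase reporter driven by heat shock elements; series mostly up to about 63 µM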). A digest of the protocol: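 HeLa HSE-bla cells, overnight plating; cpd in DMSO 5 h, 37 C; LiveBLAzer B/G FRET substrate 2.5 h RT; fluorescence intensity read.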
For assay [19], the target named is Peroxisome proliferator-activated receptor gamma (Homo sapiens) (UniProt P37231). As to the kind of experiment: qHTS assay to identify small molecule antagonists of the peroxisome proliferator-activated receptor gamma (PPARg) signaling pathway (AID 743191; calls by dose curve; also: series mostly up to about 63 µM; nearly all actives have a fitted effect of over 30% in size). A digest of the protocol:
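Beta-lactamase reporter under UAS control in HEK293H PPARg-bla cells; compound treatment 17 h at 37C. Read-out: fluorescence intensity after 1 h room-temperature incubation with LiveBLAzer B/G FRET substrate.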

Chain of Aryl hydrocarbon receptor (Homo sapiens) (P35869 whole entry, looked up): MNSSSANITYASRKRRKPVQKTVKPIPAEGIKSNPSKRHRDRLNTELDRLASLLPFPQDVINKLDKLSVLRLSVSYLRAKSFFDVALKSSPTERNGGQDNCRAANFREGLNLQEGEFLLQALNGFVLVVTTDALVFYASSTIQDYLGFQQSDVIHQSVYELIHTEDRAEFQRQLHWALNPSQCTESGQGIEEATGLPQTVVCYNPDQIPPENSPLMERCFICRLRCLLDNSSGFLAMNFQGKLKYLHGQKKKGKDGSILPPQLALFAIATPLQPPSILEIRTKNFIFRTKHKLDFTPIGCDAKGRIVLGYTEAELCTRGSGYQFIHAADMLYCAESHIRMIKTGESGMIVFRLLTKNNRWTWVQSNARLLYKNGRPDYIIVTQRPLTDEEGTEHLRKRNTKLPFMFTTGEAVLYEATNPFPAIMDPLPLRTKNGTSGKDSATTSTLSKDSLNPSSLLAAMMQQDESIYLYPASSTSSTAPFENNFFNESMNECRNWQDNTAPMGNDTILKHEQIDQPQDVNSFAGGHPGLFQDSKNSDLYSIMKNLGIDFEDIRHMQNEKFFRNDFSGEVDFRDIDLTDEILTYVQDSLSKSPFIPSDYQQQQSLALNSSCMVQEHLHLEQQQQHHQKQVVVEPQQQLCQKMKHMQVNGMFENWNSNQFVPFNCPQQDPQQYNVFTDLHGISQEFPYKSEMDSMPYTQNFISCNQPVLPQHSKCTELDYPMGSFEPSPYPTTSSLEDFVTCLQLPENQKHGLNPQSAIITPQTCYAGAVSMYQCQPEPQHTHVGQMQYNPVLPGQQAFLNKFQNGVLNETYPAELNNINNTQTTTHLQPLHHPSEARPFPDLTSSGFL
Chain of Peroxisome proliferator-activated receptor gamma (Homo sapiens) (P37231 whole entry, looked up): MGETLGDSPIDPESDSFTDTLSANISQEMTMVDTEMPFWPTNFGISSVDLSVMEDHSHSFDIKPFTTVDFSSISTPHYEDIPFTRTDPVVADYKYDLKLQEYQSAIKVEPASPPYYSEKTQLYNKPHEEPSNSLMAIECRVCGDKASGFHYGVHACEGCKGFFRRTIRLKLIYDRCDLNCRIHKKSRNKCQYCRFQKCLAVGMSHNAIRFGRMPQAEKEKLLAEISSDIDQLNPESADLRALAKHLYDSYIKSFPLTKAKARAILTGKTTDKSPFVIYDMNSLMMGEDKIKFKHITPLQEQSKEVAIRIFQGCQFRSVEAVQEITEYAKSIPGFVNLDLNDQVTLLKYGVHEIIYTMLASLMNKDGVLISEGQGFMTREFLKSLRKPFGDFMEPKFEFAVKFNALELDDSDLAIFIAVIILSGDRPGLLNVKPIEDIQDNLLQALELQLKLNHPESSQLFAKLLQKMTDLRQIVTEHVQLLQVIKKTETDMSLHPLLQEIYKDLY
Chain of Aromatase (Homo sapiens) (P11511 whole entry, looked up): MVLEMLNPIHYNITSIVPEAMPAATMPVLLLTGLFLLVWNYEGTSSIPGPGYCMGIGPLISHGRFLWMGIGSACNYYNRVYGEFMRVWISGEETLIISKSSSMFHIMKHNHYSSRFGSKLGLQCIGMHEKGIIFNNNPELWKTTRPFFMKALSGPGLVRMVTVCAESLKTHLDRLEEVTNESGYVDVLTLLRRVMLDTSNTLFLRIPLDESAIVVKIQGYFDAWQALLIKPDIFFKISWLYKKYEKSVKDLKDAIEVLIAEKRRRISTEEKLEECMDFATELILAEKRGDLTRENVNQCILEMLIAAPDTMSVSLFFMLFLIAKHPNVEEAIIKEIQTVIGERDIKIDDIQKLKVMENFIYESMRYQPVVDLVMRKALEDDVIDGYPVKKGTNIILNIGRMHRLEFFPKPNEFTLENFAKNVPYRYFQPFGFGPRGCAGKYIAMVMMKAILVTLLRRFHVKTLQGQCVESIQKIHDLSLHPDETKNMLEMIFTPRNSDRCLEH
Chain of Estrogen receptor (Homo sapiens) (P03372 whole entry, looked up): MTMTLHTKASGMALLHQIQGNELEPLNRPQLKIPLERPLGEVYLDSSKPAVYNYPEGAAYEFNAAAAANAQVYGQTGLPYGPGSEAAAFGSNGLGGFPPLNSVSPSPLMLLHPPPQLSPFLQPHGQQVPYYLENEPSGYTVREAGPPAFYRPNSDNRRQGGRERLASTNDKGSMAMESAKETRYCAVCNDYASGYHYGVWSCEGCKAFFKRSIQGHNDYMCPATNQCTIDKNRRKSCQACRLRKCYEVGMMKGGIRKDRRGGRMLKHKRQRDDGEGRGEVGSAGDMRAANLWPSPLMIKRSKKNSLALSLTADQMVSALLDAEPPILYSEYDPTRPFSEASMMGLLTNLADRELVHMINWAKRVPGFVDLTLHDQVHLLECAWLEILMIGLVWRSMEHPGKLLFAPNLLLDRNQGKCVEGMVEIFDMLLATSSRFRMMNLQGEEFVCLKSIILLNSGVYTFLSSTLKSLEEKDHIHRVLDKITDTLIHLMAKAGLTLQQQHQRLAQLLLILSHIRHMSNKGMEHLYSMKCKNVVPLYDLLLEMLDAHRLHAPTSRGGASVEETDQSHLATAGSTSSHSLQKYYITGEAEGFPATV

Regarding `C=COCC1CCC(COC=C)CC1` (stereo unspecified), the Potency entry in assay [1], in [3], in assay [4], in assay [5], in assay [6] and in assay [7] was “inactive” in each case. The Potency entry in assay [9], in assay [10], in [11], in assay [12] and in assay [14] was “inactive” each time. The result (in assay [2]; in [8]; with Aromatase (Homo sapiens); in [13]; in assay [15]; in [16]) was inactive. In addition, the call in [17] was inactive.

For the compound `Cc1ccc(C(=O)c2ccccc2)cc1`, the Potency entry in assay [1], in assay [3], in assay [4], in [5], in assay [7] and in [9] was “inactive” in each case. Also, the Potency result in assay [10], in [11], in assay [12] and in [14] was “inactive” throughout. Further, the call (in [2]; in [8]; in the assay with Aromatase (Homo sapiens); in assay [13]; in [15]; in assay [16]) was inactive. Moreover, the outcome in assay [18] and in [17] was inactive. Besides, the Potency in [6] was 21.7 µM (active).

On to `CC(N)C12CC3CC(CC(C3)C1)C2` (stereo unspecified), for which the Potency entry in [1], in [3], in [4], in assay [5], in [6] and in [7] was “inactive” in each case. Also, the Potency entry in assay [9], in assay [10], in assay [11], in assay [12], in assay [19] and in assay [14] was “inactive” each time. Also, the call (in assay [2]; in assay [8]; with Aromatase (Homo sapiens); in assay [13]; in assay [15]; in assay [16]) was inactive. The call in [18] and in assay [17] was inactive.

Turning to `CC(=O)c1ccccc1[N+](=O)[O-]`, the Potency entry in assay [1], in assay [3], in assay [4], in [5], in [6] and in assay [7] was “inactive” each time. For the same compound, the Potency entry in [9], in [10], in assay [11], in assay [12], in assay [19] and in assay [14] was “inactive” in each case. The compound was classed as inactive (in assay [2]; in assay [8]; with Aromatase (Homo sapiens); in assay [13]; in assay [15]; in assay [16]). Besides, the compound was called inactive in [18] and in assay [17].

`CC(=O)NC(=O)c1ccccc1O`: the Potency result in assay [1], in assay [3], in assay [4], in [5], in assay [6] and in assay [7] was “inactive” throughout. Also, the Potency result in assay [9], in assay [10], in assay [11], in assay [12], in assay [19] and in [14] was “inactive” in each case. Further, the compound was called inactive (in [2]; in assay [8]; with Aromatase (Homo sapiens); in assay [13]; in assay [15]; in [16]). Moreover, in [18], the compound was classed as inactive.

Turning to `CCC1C(=O)OCC1Cc1cncn1C` (stereo unspecified), the Potency result in assay [1], in assay [3], in [4], in assay [5], in assay [6] and in assay [7] was “inactive” in each case. The Potency entry in assay [9], in assay [10], in assay [11], in assay [12], in assay [19] and in assay [14] was “inactive” throughout. In addition, the outcome (in [2]; in assay [8]; with Aromatase (Homo sapiens); in [13]; in [15]; in assay [16]) was inactive. For the same compound, the compound was classed as inactive in assay [18] and in [17].

Take `CC(=O)C1CCCCC1=O` (stereo unspecified): the Potency entry in assay [1], in [3], in assay [4], in [5], in assay [6] and in [7] was “inactive” in each case. Also, the Potency result in assay [9], in [10], in assay [11], in assay [12], in assay [19] and in assay [14] was “inactive” in each case. Further, the result (in [2]; in assay [8]; in the assay with Aromatase (Homo sapiens); in assay [13]; in assay [15]; in [16]) was inactive. Also, the call in [18] and in [17] was inactive.
